# Measurements: PubChem BioAssay (NCATS)
# Records with an inconclusive call do not appear. A number with no mark means an inactive call. Active and inactive are the calls of the source. Calls follow the shape of the dose curve; as a rule, active = well fitted inhibition curve with a large enough effect; inconclusive = small, poorly fitted or top-dose-only effect; inactive = flat fitted curve, though single readings scatter.
# Experiment: P-glycoprotein substrates identified in KB-8-5-11 adenocarcinoma cell line, qHTS therapeutic library screen (AID 1346987); also: nearly all actives have a fitted effect of over 65% in size
# Conditions: KB-8-5-11 (P-gp overexpressing) viability, CellTiter-Glo, 72 h; series mostly up to 44.5 µM; activity change, negative = cytotoxicity: at the top concentration
# Procedure, shortened: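 Steps: plate 500 KB-8-5-11 cells/well in DMEM + 10% FCS (colchicine removed); pin compounds in dose-response; incubate 72 h, 37 degree C, 5% CO2; add CellTiter-Glo, 5 min; read luminescence.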
# % is scaled to controls: 0 for no effect and ±100 for the full control effect; potency is read from the fitted curve at half-maximal effect.
SMILES,Potency,"activity change, negative = cytotoxicity",outcome
COc1c(C)cnc(Cn2cc(C#CCC(C)(C)O)c3c(Cl)nc(N)nc32)c1C,0.0326 µM (active),–,–
CC(C)(Cc1ccccc1)NCC(O)c1ccc(O)c(NS(C)(=O)=O)c1 (stereo not given),–,-0.935%,–
Cn1ncc(Cl)c1-c1cc(C(=O)NC(CN)Cc2ccc(F)c(F)c2)oc1Cl (stereo not given),14.6 µM (active),–,–
CCCCCCCCCCCCCCCC(=O)OC[C@H](O)[C@H]1OC(=O)C(O)=C1O,–,16.9%,–
CNCc1cc(-c2ccccc2F)n(S(=O)(=O)c2cccnc2)c1,–,-8.24%,–
CC(C)C(C)C(O)C1CC23CC(=O)C4(O)C(=C2CCC3C1C)C=CC1(O)CC(O)CCC14C (stereo not given),–,-3.25% [at 17.3 µM],–
CC1(C)CC[C@]2(C(=O)O)CC[C@]3(C)C(=CCC4[C@@]5(C)C[C@@H](O)[C@H](O)C(CO)(CO)C5CC[C@]43C)C2[C@@H]1O (stereo not given in full),7.96 µM (active),–,–
CO[C@H]1[C@@H](O)[C@H](N)[C@@H](O[C@H]2O[C@H]([C@H](C)N)CC[C@H]2N)[C@H](O)[C@@H]1N(C)C(=O)CN,–,0.911%,–
C=C(C)C1CC(O)C(C)C12CC(O)C1(C)OC1C2O (stereo not given),3.66 µM (active),–,–
C=C1C(=O)O[C@@H]2[C@H]1CC(=O)[C@H](C)[C@@](O)(C(=O)/C=C/C)[C@H]2OC(=O)C(C)CC (stereo not given in full),5.7 µM (active),–,–
C[C@@H](Nc1ncnc2[nH]c(-c3ccc(O)cc3)cc12)c1ccccc1,8.2 µM (active),–,–
COC1CC/C=C(\C)C(=O)Nc2cc(O)cc(c2)CC(C)CC(OC)C(O)C(C)/C=C(\C)C1OC(N)=O (stereo not given),–,–,inactive [at 17.3 µM]
C=C(C)C(=O)O[C@H]1[C@H]2C(=C)C(=O)O[C@@H]2/C=C(\CO)CC/C=C(/C=O)[C@@H]1O,–,9.69%,–
Cc1cccc(C#Cc2cc(F)cc(C#N)c2)n1,–,-11.7%,–
CCCn1cc2c(nc(NC(=O)Nc3ccc(OC)cc3)n3nc(-c4ccco4)nc23)n1,–,3.1%,–
COc1ccc(Cl)c(Nc2ncnc3cc(OCC4CCN(C)CC4)c(OC)cc23)c1,–,-4.33%,–
CC(=O)NCc1cccc(OC[C@@H](O)CNCCc2ccc(NS(=O)(=O)c3ccccc3)cc2)c1,–,–,inactive
Cc1cc(NC(=O)c2cccc(NC(=O)/C=C/CN(C)C)c2)ccc1Nc1nccc(-c2cccnc2)n1,–,3.1%,–
COC(C)=O,–,-14%,–
CCCCCC(O)/C=C/C=O (stereo not given),–,3.05%,–

SMILES,Potency,"activity change, negative = cytotoxicity",outcome
N#Cc1cc(C2=Nc3ccc(Br)cc3NC(=O)C2)ccn1,–,9.82%,–
O=C(CSc1nc2ccccc2c(=O)n1-c1ccccc1)Nc1ccc2c(c1)CCC2,–,-14.9%,–
CC(=O)OC1CC2(C)C(CCC(C)C23Cc2c(O)cc(CO)c(C=O)c2O3)C(C)(C)C1O (stereo not given),–,-15.3% [at 17.3 µM],–
C/C=C(/C)C(=O)O[C@@H]1C[C@@H](OC(=O)CC(C)C)C2(C)C3C(=O)C=C(C)C2C3C1(C)C (stereo not given in full),–,-21% [at 17.3 µM],–
NCCC(=O)[N-][C@@H](Cc1cnc[nH]1)C(=O)O.[Zn],–,10.5%,–
OC(CN1CCCCC1)c1cc(-c2ccccc2)on1 (stereo not given),–,-8.56%,–
Nc1nc2c(ncn2C2OC3COP(=O)(O)OC3C2O)c(=O)[nH]1 (stereo not given),–,-0.115%,–
C=CC1(C)CC(O)C(C(=C)C(=O)OC)C(O)C1C(=C)CO (stereo not given),–,-1.93%,–
C=C1/C(=C/C=C2\CCC[C@]3(C)[C@@H]([C@H](C)CC[C@@H](O)C(C)(C)O)CC[C@@H]23)C[C@@H](O)C[C@@H]1O,–,-35.8%,–
CCC(=O)N1CCOc2c(cc(-c3ccc(OC)c(OC)c3)cc2OC[C@H]2CCCN(C)C2)C1,–,-19.4%,–
Nc1c(S(=O)(=O)c2ccccc2)c2nc3ccccc3nc2n1-c1ccc(F)cc1,–,-20.3%,–
CC(C)(C)[C@H](NC(=O)c1ccc(N)c(Cl)c1)C(=O)N1CCC[C@H]1C(=O)N[C@H](C#N)CC(=O)O,–,9.42%,–
CCc1cc2c(cc1CC)CC(NCC(O)c1ccc(O)c3[nH]c(=O)ccc13)C2 (stereo not given),–,8.45%,–
CN1CCC(NC(=O)c2cc(-c3c(O)cc(O)cc3Oc3ccc([N+](=O)[O-])cc3)on2)CC1,11.6 µM (active),–,–
OC[C@H]1O[C@@H](OC/C=C/c2ccc(O)cc2)[C@H](O)[C@@H](O)[C@@H]1O,–,-5.86%,–
CNCCCC1(c2ccccc2)OC(C)(C)c2ccccc21 (stereo not given),–,-11.3%,–
Oc1cccc(C2NC(=S)Nc3cccc(F)c32)c1 (stereo not given),23.1 µM (active),–,–
O=C(CN1C2=NCCN2c2ccccc21)c1ccc(-c2ccccc2)cc1,16.4 µM (active),–,–
C=CS(=O)(=O)O,–,15.8%,–
O=C(Nc1cccc(C(F)(F)F)c1)Nc1ccc(Br)cc1-c1nn[nH]n1,–,-10.6%,–
